Laboratory results from PubChem BioAssay AID1159580 (chemical genetic matrix, 2015).
“And” between values parts separate entries of the source, which are not always exact repeats. Equal entries are not always repeated. The campaign covered roughly 5,500 compounds. About 2,000 (36%) were called active. Another 18% or so got no clear call; they are omitted. Cut-off read from the data, not from the text of the source: active = normalized growth mostly below about 0.91 (no sharp cut-off); inconclusive = no clear call, values can overlap the other calls; inactive = mostly above about 0.92. The list shows a part of the results.

Assay: chemical genetic growth profiling, strain panel (AID 1159580);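 note: tested at 20 µM; growth read once vehicle control cultures reached saturation at 30 °C; 1 = growth at the plate median or of vehicle wells; lower values mean less growth of the strain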
Details: S. cerevisiae deletion strains, growth OD

Measured: normalized growth

O=C(O)C1=C[C@@H](O)[C@@H](O)[C@H](O)C1
inactive: locus YAL013W, strain DEP1, active compounds read low 1.02 | locus YAL021C, strain ccr4, active compounds read low 1 | locus YAL026C, strain drs2, active compounds read low 0.978 | locus YAL030W, strain snc1, active compounds read low 0.969 | locus YBL061C, strain skt5, active compounds read low 0.974 | locus YBR009C, strain hhf1, active compounds read low 0.988 | locus YBR021W, strain FUR4, active compounds read low 1.02 | locus YBR023C, strain chs3, active compounds read low 0.988 | locus YBR171W, strain sec66, active compounds read low 0.985 | locus YBR229C, strain ROT2, active compounds read low 1.01 | locus YBR231C, strain swc5, active compounds read low 0.98 | locus YBR279W, strain paf1, active compounds read low 0.977 | locus YCL011C, strain gbp2, active compounds read low 0.99 | locus YCL016C, strain dcc1, active compounds read low 0.987 | locus YCL029C, strain bik1, active compounds read low 1.01 | locus YCL061C, strain MRC1, active compounds read low 0.989 | locus YCL069W, strain vba3, active compounds read low 0.977 | locus YCR088W, strain abp1, active compounds read low 0.974 | locus YDL005C, strain med2, active compounds read low 0.976 | locus YDL035C, strain GPR1, active compounds read low 1.04 | locus YDL040C, strain nat1, active compounds read low 0.987 | locus YDL074C, strain BRE1, active compounds read low 1.07 | locus YDL101C, strain DUN1, active compounds read low 1.03 | locus YDL134C, strain PPH21, active compounds read low 0.999 | locus YDL185W, strain tfp1, active compounds read low 1.01 | locus YDL192W, strain arf1, active compounds read low 1.02 | locus YDR001C, strain nth1, active compounds read low 0.975 | locus YDR069C, strain doa4, active compounds read low 0.97 | locus YDR101C, strain arx1, active compounds read low 1.04 | locus YDR137W, strain rgp1, active compounds read low 0.977 | locus YDR150W, strain NUM1, active compounds read low 1.02 | locus YDR159W, strain sac3, active compounds read low 0.979 | locus YDR162C, strain NBP2, active compounds read low 1.01 | locus YDR195W, strain ref2 0.946 | locus YDR297W, strain sur2, active compounds read low 0.963 | locus YDR318W, strain mcm21, active compounds read low 0.999 | locus YDR334W, strain swr1, active compounds read low 0.966 | locus YDR335W, strain msn5, active compounds read low 0.976 | locus YDR388W, active compounds read low 1.01 | locus YDR392W, strain spt3, active compounds read low 1.04 | locus YDR502C, strain sam2, active compounds read low 1.01 | locus YEL003W, strain gim4, active compounds read low 0.979 | locus YEL037C, strain rad23, active compounds read low 0.971 | locus YEL061C, strain CIN8 (second series), active compounds read low 0.973 | locus YEL061C, strain CIN8, active compounds read low 1.01 | locus YER015W, strain faa2, active compounds read low 0.988 | locus YER016W, strain bim1, active compounds read low 0.977 | locus YER110C, active compounds read low 1.01 | locus YER111C, strain swi4, active compounds read low 0.967 | locus YER155C, strain BEM2 (second series), active compounds read low 0.958 | locus YER155C, strain BEM2, active compounds read low 1.01 | locus YER167W, strain BCK2, active compounds read low 1.01 | locus YFR010W, strain ubp6, active compounds read low 0.964 | locus YGL078C, strain dbp3, active compounds read low 1.01 | locus YGL086W, strain mad1, active compounds read low 1.07 | locus YGL167C, strain pmr1, active compounds read low 0.977 | locus YGL173C, strain kem1, active compounds read low 0.974 | locus YGL227W, strain vid30, active compounds read low 0.986 | locus YGL240W, strain doc1, active compounds read low 0.988 | locus YGL248W, strain PDE1, active compounds read low 1.03 | locus YGL253W, strain hxk2, active compounds read low 0.984 | locus YGR135W, strain pre9, active compounds read low 1.02 | locus YGR252W, strain gcn5, active compounds read low 0.931 | locus YHR013C, strain ard1, active compounds read low 0.949 | locus YHR027C, strain rpn1, active compounds read low 0.968 | locus YHR030C, strain SLT2, active compounds read low 1.01 and 0.984 | locus YHR079C, strain IRE1 (second series), active compounds read low 1.01 | locus YHR079C, strain IRE1, active compounds read low 0.972 | locus YHR094C, strain hxt1, active compounds read low 0.993 | locus YHR129C, strain ARP1, active compounds read low 1.02 | locus YHR142W, strain chs7, active compounds read low 0.995 | locus YHR200W, strain rpn10, active compounds read low 0.996 | locus YIL066C, strain RNR3, active compounds read low 1.02 | locus YIL073C, strain SPO22, active compounds read low 1.08 | locus YIL125W, strain kgd1, active compounds read low 1.03 | locus YIR030C, strain dcg1, active compounds read low 0.999 | locus YJL092W, strain hpr5, active compounds read low 0.976 | locus YJL095W, strain BCK1 (second series), active compounds read low 0.978 | locus YJL095W, strain BCK1, active compounds read low 1.04 and 0.998 | locus YJL115W, strain asf1, active compounds read low 0.952 | locus YJL129C, strain trk1, active compounds read low 0.981 | locus YJL134W, strain LCB3, active compounds read low 1.01 | locus YJL154C, strain vps35, active compounds read low 0.983 | locus YJL164C, strain tpk1, active compounds read low 0.981 | locus YJL166W, strain qcr8, active compounds read low 0.974 | locus YJL168C, strain set2, active compounds read low 1.01 | locus YJL187C, strain SWE1 (second series), active compounds read low 1.04 | locus YJL187C, strain SWE1, active compounds read low 0.976
